Our source for the Potency values is PubChem BioAssay AID686978 (National Center for Advancing Translational Sciences (NCATS), 2013).

Values joined by “and” are separate entries in the source; they are usually repeats but may differ in a detail not shown here. Equal values may be shown once. The campaign covered roughly 420,000 compounds. About 64,000 (15%) were called active. About 27% were inconclusive and are not listed. The call rests on the fitted dose curve; in most records, active means well fitted inhibition curve with a large enough effect; inconclusive means small, poorly fitted or top-dose-only effect; inactive means flat fitted curve, though single readings scatter. These entries were drawn from the full list. Entries that show only a call come without a potency.
Potency means the concentration at half of the fitted maximal effect.

The nature of the assay: qHTS for Inhibitors of human tyrosyl-DNA phosphodiesterase 1 (TDP1): qHTS in cells in absence of CPT. Further: nearly all actives have a fitted effect of over 55% in size. Conditions: DT40 Tdp1-/- hTDP1 cells, no CPT, ATP luminescence, 48 h; activity change, negative = growth inhibition: at 46.2 µM (top of the series). In a few lines: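 Readout: luminescence from CellTiter-Glo after 30 min in the dark at RT. Cells: DT40 Tdp1-/- with stable hTDP1, 400/well. Exposure: compounds alone, ≥48 hr, 37 °C.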
(In qHTS, concentration-response curves come from the screen itself.)
In the case of `CCC(=O)N(Cc1cc2cc(OC)ccc2[nH]c1=O)c1ccccc1C`, the Potency entry was “inactive”.

With `CCS(=O)(=O)Nc1ccc(C2=NN(S(=O)(=O)c3ccc(F)cc3)C(c3ccco3)C2)cc1` (configuration not stated), the Potency result is “inactive”.

As to `CC(=O)NN=C(C)c1ccc(NC(=O)C2CC2)cc1`, the Potency entry was “inactive”.

As to `Cc1ccc(Cc2c(C)nc3nc(SCC(=O)NCCN4CCOCC4)nn3c2C)cc1`, the Potency entry is “inactive”.

Regarding `CCc1c(C)n([O-])c2c([n+]1=O)CCCCC2`, the Potency result was “inactive”.

Regarding `O=C(NCCN1CCOCC1)Nc1cccc(Cl)c1`, the Potency entry was “inactive”.

In the case of `CC1(C(=O)NS(=O)(=O)c2ccccc2)CCN1C(=O)Cc1ccc(-c2ccccc2)cc1` (configuration not stated), the Potency entry is “inactive”.

For `CN1C(C(=O)NCC2CC2)CC2Cn3c(nc4ccccc43)C21` (configuration not stated), the Potency entry is “inactive”.

For `COC(=O)c1cc(OCC(=O)NC2CCCc3ccccc32)cc(C(=O)OC)c1` (configuration not stated), the Potency entry is “inactive”.

For `COC(=O)CSc1ccc2nnc(CCNS(=O)(=O)c3ccc(C)cc3)n2n1`, the Potency entry is “inactive”.

For `O=C1CCC[C@@H]2C[C@@]3(C[C@@H]4CCN1[C@H]24)Nc1ccccc1NC3=NCc1ccccc1`, the Potency result is “inactive”.

Consider `CCCCc1c(-c2ccc(Br)cc2)ncn1CCc1ccccc1OC`, for which the Potency is 1.3 µM (active).

As for `Cc1cc(Nc2ccccc2)n(CCC#N)n1`, the Potency result was “inactive”.

Turning to `CCc1ccc(-c2nnn(Cc3nn[nH]n3)n2)cc1`, the Potency entry is “inactive”.

On to `Cc1cc(C)c(-c2c(O)c3ccccc3n(C)c2=O)c(C)c1`, for which the Potency entry is “inactive”.

In the case of `O=C(O)c1ccccc1C(=O)Nc1nc(-c2ccccc2)cs1`, the Potency result is “inactive”.

On to `Clc1cc(-c2ccc(/C=N/n3cnnc3)o2)ccc1Br`, for which the Potency result is “inactive”.

As for `COc1cccc(CNCCc2c[nH]c3ccccc23)c1OCc1ccccc1F`, the Potency was 20.6 µM (active).

For `COc1ccc(NC(=O)C2CCC(CNC(=O)[C@@H]3Cc4ccccc4CN3)CC2)cc1` (some centres not stated), the Potency entry was “inactive”.

On to `C=CCOc1c(Br)cc(/C=N\n2nnnc2N)cc1OC`, for which the Potency result was “inactive”.

On to `Cc1ccn2cc(-c3nonc3C)cc2c1`, for which the Potency result was “inactive”.

In the case of `Cc1ccc(C2c3[nH]c4ccccc4c3CCN2C(=O)c2cccc(C)c2)cc1` (configuration not stated), the Potency was 18.4 µM (active).

In the case of `Cc1cccc(NC(=O)CSc2nc(-c3ccco3)cc(C(F)(F)F)n2)c1C`, the Potency is 9.2 µM (active).

Take `COc1cc(C)c(Cl)cc1S(=O)(=O)n1ccnc1`: the Potency result is “inactive”.

On to `NC(=O)CSC1=Nc2ccccc2C2=NC(CCC(=O)NCc3ccc(F)cc3)C(=O)N12` (configuration not stated), for which the Potency entry is “inactive”.

In the case of `COc1ccccc1CN1CC(C(=O)NCCc2cn[nH]c2)CCC1=O` (configuration not stated), the Potency entry is “inactive”.

As for `Cc1cccc(CC(=O)N2CCN=C2SCc2ccc([N+](=O)[O-])cc2)c1`, the Potency is 16.4 µM (active).

Take `CCN1CCN(CCCCOc2ccccc2F)CC1`: the Potency result is “inactive”.

As for `O=S(=O)(NCC1CCCO1)c1cnc(Cl)c(Cl)c1` (configuration not stated), the Potency result is “inactive”.

In the case of `COCCNC(=O)c1cc2c(Br)ccc(Br)c2nc1N`, the Potency entry is “inactive”.

Take `CCOC(=O)CSc1nc2sc3c(c2c(=O)[nH]1)CC(C)(C)OC3`: the Potency entry is “inactive”.

Take `COc1ccc(CCNc2nc3ccc(C)cc3n3cnnc23)cc1OC`: the Potency is 16.4 µM (active) and 23.1 µM (active).

In the case of `CCC1SC(CC)C(=O)N(CC(=O)NC2CCCCC2)C1=O` (configuration not stated), the Potency entry was “inactive”.

For `O=C(CCNC(=O)c1ccc(Br)cc1)NCC(c1ccco1)N1CCCCC1` (configuration not stated), the Potency entry is “inactive”.

Regarding `COc1cc(OC)cc(C(=O)N[C@H](C(=O)OCC(=O)NC(C)c2ccccc2)C(C)C)c1` (some centres not stated), the Potency result was “inactive”.

Regarding `CCCCNC(=O)Cn1nc(C)c(S(=O)(=O)N2CCOCC2)c1C`, the Potency entry is “inactive”.

As for `CCCCNC(=O)N(O)C1N(/N=C/c2ccc(N(C)C)cc2)C(=S)SC1(C)C` (configuration not stated), the Potency result was “inactive”.

`COc1ccc(NC(=O)c2oc3ccc(S(=O)(=O)N4CCOCC4)cc3c2C)cc1`: the Potency is 10.3 µM (active).

Take `O=C(CCc1nnc2ccc(NCc3ccccc3Cl)nn12)NCC1CCN(C2CCCC2)C1` (configuration not stated): the Potency entry is “inactive”.

Consider `Cc1[nH]n(C)c(=O)c1C(=O)c1c(-c2c(Cl)cccc2Cl)noc1C`, for which the Potency result is “inactive”.

`CC(=O)/C(=N\Nc1ccc(Cl)cc1Cl)Sc1cccc2cccnc12`: the Potency was 4.11 µM (active).

With `Cc1nnc(-c2ccc(Oc3ccc(C)c(C)c3)c([N+](=O)[O-])c2)o1`, the Potency is 9.2 µM (active).

In the case of `COc1ccccc1Cn1c(=S)[nH]c2cc(C(=O)N3CCN(C)CC3)ccc2c1=O`, the Potency entry was “inactive”.

As for `c1ccc(Nc2nc(-c3ccncc3)cs2)nc1`, the Potency was 16.4 µM (active).

On to `O=C(Nc1ccc(S(=O)(=O)Nc2ncccn2)cc1)C12CC3CC(CC(C3)C1)C2`, for which the Potency result was “inactive”.

Regarding `CC1CCN(C(=O)C2CCN(S(=O)(=O)N3CCC4(CC3)OCCO4)CC2)CC1`, the Potency result is “inactive”.

Regarding `COC(=O)c1cnn2c(C(F)(F)F)cc(-c3ccco3)nc12`, the Potency entry was “inactive”.

Take `Cc1ccc(CNC(=O)c2ccccc2CCc2ccccc2)cc1`: the Potency result was “inactive”.

Turning to `CN(C)c1ccc2c(=O)[nH][nH]c(=O)c2c1`, the Potency result was “inactive”.

For the molecule `COC(=O)C1=C(C)Nc2ncnn2C1c1cccnc1` (configuration not stated), the Potency result was “inactive”.

Take `CCCSc1nc2c(c(=O)n(C)c(=O)n2C)n1Cc1ccc(C)cc1`: the Potency was 16.4 µM (active).

Turning to `N#Cc1ccc(C2=CC(=O)C[C@H](c3ccc(Cl)cc3)C2)cc1`, the Potency was 14.6 µM (active).

For the molecule `Cc1ccc(C(=O)OCC(=O)Nc2ccc(Cl)cn2)cc1S(=O)(=O)N1CCOCC1`, the Potency result was “inactive”.

On to `CC1CCCCN1CCCNc1ccc(C(CC(N)=O)NC(=O)c2ccccc2)cc1[N+](=O)[O-]` (configuration not stated), for which the Potency entry is “inactive”.

For `CC(=O)N1C(=O)C2(Nc3ccccc3N2)c2ccccc21`, the Potency entry is “inactive”.

Consider `Cc1ccc(NS(=O)(=O)c2ccc(F)cc2)nc1`, for which the Potency entry is “inactive”.

On to `Cc1c(C(=O)N2CCCC2)c(S(=O)(=O)NCC(C)c2ccccc2)c(C)n1C` (configuration not stated), for which the Potency result was “inactive”.

For the molecule `COc1ccc(/C=C/C(=O)Nc2cccnc2)cc1OC`, the Potency entry is “inactive”.

With `O=C(NCc1cn2ccsc2n1)Nc1cccc(Cl)c1`, the Potency entry is “inactive”.

Take `C=CCNCCCCOc1ccccc1`: the Potency result was “inactive”.

Turning to `CC(Oc1ccc(F)cc1)C(=O)N1CCN(c2ncccn2)CC1` (configuration not stated), the Potency result is “inactive”.

With `Cc1nnc(SCC(=O)Nn2cnnc2)s1`, the Potency entry was “inactive”.

Regarding `CCCCC(=O)Nc1ccc2c(c1)OCCO2`, the Potency result was “inactive”.

Turning to `CCC(C)(C)NC(=O)/C=C/c1cc(OC)c(OC)c(S(=O)(=O)N2CCc3ccccc32)c1`, the Potency result is “inactive”.

Take `CC(=O)N1c2ccc(S(=O)(=O)N3CCC(C(=O)NCc4ccc(F)cc4)CC3)cc2CC1C` (configuration not stated): the Potency result is “inactive”.

For `O=C(O)[C@@H]1CCCN1c1ncnc2sc3c(c12)CCC3`, the Potency result was “inactive”.

Consider `CC(C)(C)CN1C(=O)C(=O)NC[C@H]1Cc1cccc2ccccc12`, for which the Potency result is “inactive”.

Regarding `CC(=O)Oc1cc2c(C(=O)NCCN3CCOCC3)c(C)oc2c2ccccc12`, the Potency was 16.4 µM (active).

Turning to `N#Cc1cc([N+](=O)[O-])ccc1NC(=O)COC(=O)c1cnccn1`, the Potency entry is “inactive”.

Take `COc1ccc2oc(=O)c(C(=O)N3CCCC3)cc2c1`: the Potency result is “inactive”.

As to `Cc1cccc(CCNC(=O)Cn2ncc3c([nH]c4ccc(C)cc43)c2=O)c1`, the Potency result is “inactive”.

Turning to `CN(C)c1ccc(C=Nc2ccc(/C=C/c3ccnc4ccccc34)cc2)cc1`, the Potency was 17.8 µM (active).

For `c1ccc(CCC2=NCCn3cccc32)cc1`, the Potency result is “inactive”.

For the molecule `Cc1cc([N+](=O)[O-])c(=O)[nH]c1C`, the Potency result is “inactive”.

Turning to `CC(=O)c1cnn(-c2cc(Oc3ccc(F)cc3)ncn2)c1C`, the Potency result is “inactive”.

Turning to `Cc1ccc(C(=O)NCC(=O)OCC(=O)NC2CCCCCCC2)cc1`, the Potency entry was “inactive”.

Turning to `C=CCNC(=S)N/N=C/c1ccc(C)s1`, the Potency is 7.31 µM (active).

`Cc1nc2ccccn2c(=O)c1NC(=O)c1cccs1`: the Potency entry was “inactive”.

For `O=C(NC(=O)c1ccccc1N1CCCCC1)Nc1ccc(Br)cc1`, the Potency entry was “inactive”.

For `Cc1ccc(C(=O)Nc2ccc(NC(=O)c3cccs3)cc2)c(C)c1`, the Potency result was “inactive”.

As for `COc1ccccc1OCC(=O)OCn1c(SC)nnc(C)c1=O`, the Potency result is “inactive”.

Turning to `CC(C)CCn1c(=O)c2c(nc3n2CCCN3Cc2ccccc2)n(C)c1=O`, the Potency is 20.6 µM (active).

For the molecule `CCCNC(=O)C1(C)CCN(C(=O)c2ccc(F)cc2Cl)C1` (configuration not stated), the Potency result was “inactive”.

For the molecule `Cc1cc(Cl)c(S(=O)(=O)N(C)C)cc1OCC(N)=O`, the Potency result is “inactive”.

`Cc1c(C=O)c2ccccn2c1C(=O)c1ccncc1`: the Potency entry was “inactive”.

On to `O=C(Cc1ccccc1)NNC1CC(=O)N(c2ccc(Br)cc2)C1=O` (configuration not stated), for which the Potency entry is “inactive”.

As to `CCc1cccc(NC(=O)c2cc(-c3ccccc3)n[nH]2)c1`, the Potency result was “inactive”.

`COc1ccccc1NC1=NC(c2ccc(Cl)cc2)N=C(N)N1` (configuration not stated): the Potency was 5.8 µM (active).

On to `CC(C)(C)c1ccc(C(=O)N2CCC(c3nc(-c4ccc(S(=O)(=O)N5CCCC5)cc4)no3)CC2)cc1`, for which the Potency was 20.6 µM (active).

On to `COc1cccc(CN2C(=O)CCC2(C)C(=O)NC2CCCCCC2)c1` (configuration not stated), for which the Potency entry is “inactive”.

For the molecule `Cc1ccc(-c2cc(C(=O)N3CCc4ccccc4C3)no2)cc1`, the Potency entry is “inactive”.

Take `Cc1ccc(S(=O)(=O)NCCC(=O)Nc2ccc(C)c(Cl)c2)cc1C`: the Potency result was “inactive”.

Turning to `Cc1cc(NC(=O)COC(=O)/C=C/c2ccc(C)o2)no1`, the Potency entry is “inactive”.

`Cc1ccc2c(c1)-c1c(cnn1CC(=O)Nc1ccccc1C#N)CO2`: the Potency entry is “inactive”.

With `COC(=O)CN1C(=O)C(O)=C(C(C)=O)C1c1ccc([N+](=O)[O-])cc1` (configuration not stated), the Potency entry was “inactive”.

Regarding `CC(C)CCN1CCC(C)(NC(=O)c2ccccc2)C1=O` (configuration not stated), the Potency entry is “inactive”.

As to `COc1ccc(CCNC(=O)COC(=O)C2CC2C)cc1` (configuration not stated), the Potency entry was “inactive”.

For `CONC(=O)c1cc(OCC(F)(F)F)ccc1OCC(F)(F)F`, the Potency result was “inactive”.

Consider `O=C(CS(=O)(=O)Cc1ccccc1)Nc1cccnc1`, for which the Potency result was “inactive”.

As to `CCOc1cc(CN2CCN(C(=O)CC(C)C)CC2)ccc1OC`, the Potency result was “inactive”.

For `O=C(Nc1ncc([N+](=O)[O-])s1)C1COc2ccccc2O1` (configuration not stated), the Potency is 18.4 µM (active).

Regarding `CCCCc1ccc(S(=O)(=O)NC(=O)C2(C)CCN2C(=O)c2ccccc2)cc1` (configuration not stated), the Potency result is “inactive”.
